The list is not random: actives were taken first. Their share in the collection is about 2.2%.
NPR1 activator: GC-A (human) enzyme activation. HEK293 GC-A cells, cGMP TR-FRET, EC30 ANP; 0% at EC30 ANP, 100% saturating ANP. activation, % at 10 µM. 0.14% of 370,000 active. AID 1671463; in the data active means activation above about 40%
Rce1 inhib: blocks yeast Ras-converting enzyme; Q03530; yeast membranes, quenched prenylated peptide cleavage fluorescence; calls only; 0.27% of 290,000 active; AID 2563;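 active means fall in fluorescence gain of 50% or more versus controls, with final raw signal at or below 3038400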;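 further: plate controls were neutral control wells for no effect and wells lacking membranes for full effect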
PLC-gamma1 inh: PLC-gamma1 (human) inhibition, primary screen; P19174; purified PLC-gamma1, fluorogenic substrate, fluorescence; inhibition, % at 12.2 µM; 0.84% of 370,000 active; AID 720700; in the data active means inhibition above about 9.5%
Target sequence (P19174 whole entry, looked up): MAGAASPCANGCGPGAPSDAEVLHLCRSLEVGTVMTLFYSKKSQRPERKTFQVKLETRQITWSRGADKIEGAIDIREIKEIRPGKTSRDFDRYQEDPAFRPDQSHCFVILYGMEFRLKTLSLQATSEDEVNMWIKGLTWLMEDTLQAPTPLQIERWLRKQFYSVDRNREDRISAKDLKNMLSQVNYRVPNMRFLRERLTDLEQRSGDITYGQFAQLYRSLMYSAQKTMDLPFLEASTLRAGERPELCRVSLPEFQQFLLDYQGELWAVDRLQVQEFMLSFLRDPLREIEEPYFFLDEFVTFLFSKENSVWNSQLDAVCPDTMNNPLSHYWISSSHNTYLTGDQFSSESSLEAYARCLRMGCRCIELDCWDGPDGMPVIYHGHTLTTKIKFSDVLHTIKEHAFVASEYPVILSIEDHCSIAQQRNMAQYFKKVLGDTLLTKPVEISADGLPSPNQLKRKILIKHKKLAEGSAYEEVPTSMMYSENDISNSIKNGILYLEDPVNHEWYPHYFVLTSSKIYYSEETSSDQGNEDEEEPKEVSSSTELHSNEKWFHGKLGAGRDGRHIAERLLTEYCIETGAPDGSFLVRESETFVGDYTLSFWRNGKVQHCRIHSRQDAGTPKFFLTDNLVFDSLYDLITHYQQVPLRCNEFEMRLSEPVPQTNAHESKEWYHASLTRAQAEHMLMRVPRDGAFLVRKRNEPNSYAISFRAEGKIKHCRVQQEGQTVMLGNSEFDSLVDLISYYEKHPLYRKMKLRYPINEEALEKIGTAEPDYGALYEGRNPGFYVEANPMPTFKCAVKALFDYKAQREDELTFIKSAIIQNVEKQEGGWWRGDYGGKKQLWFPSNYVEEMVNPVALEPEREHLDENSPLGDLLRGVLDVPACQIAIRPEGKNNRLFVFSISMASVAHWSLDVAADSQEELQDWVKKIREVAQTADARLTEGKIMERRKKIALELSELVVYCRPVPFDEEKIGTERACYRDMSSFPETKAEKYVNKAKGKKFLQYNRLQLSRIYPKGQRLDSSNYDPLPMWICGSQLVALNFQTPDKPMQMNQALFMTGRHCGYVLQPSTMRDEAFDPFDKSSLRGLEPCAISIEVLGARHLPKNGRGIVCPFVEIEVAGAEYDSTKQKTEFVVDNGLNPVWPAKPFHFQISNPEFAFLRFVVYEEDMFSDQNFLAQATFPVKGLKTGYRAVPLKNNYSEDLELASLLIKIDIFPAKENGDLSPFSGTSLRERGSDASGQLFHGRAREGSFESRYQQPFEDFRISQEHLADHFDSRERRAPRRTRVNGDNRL
M18AAP inhibitor: PfM18AAP enzyme inhibition | AID 1822 | inhibition, % at 7.35 µM | recombinant PfM18AAP, H-Glu-NHMec fluorogenic cleavage | 1.2% of 290,000 active;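 active means inhibition above the campaign mean inhibition over all tested compounds plus 3 SD, cut at about 28% in these data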;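 further: 0% = plate median of test compound wells and 100% = 2 mM ZnCl2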
GC-B act: GC-B (human) receptor activation; P20594; HEK293-GC-B cells, CNP EC30, cGMP TR-FRET; 0% at EC30 CNP, 100% saturating CNP; activation, % at 10 µM; 0.11% of 370,000 active;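 active means activation at 10 µM reaching about 35% in either raw or pattern-adjusted values, limit read from the data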
PLC-beta3 inh: inhibitors of human phospholipase C beta3; Q01970; Purified PLC-beta3, fluorogenic substrate, fluorescence; inhibition, % at 12.2 µM; 0.18% of 370,000 active; AID 720704;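 further: 0% = median of compound wells on plate and 100% = full blocker control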
PLCg1 ctr: PLC-gamma1 inhibition, counter-screen for PLC-beta3 hits. AID 743258. inhibition, % at 12.3 µM. shares compounds with PLC-gamma1 inh. purified PLC-gamma1, fluorogenic substrate, fluorescence. 3.1% of 3,300 active; in the data active means inhibition above about 9.5%
PLCb3 confirm: human PLC-beta3 inhibition, confirmation; 1% of 3,300 active; shares compounds with PLC-gamma1 inh; purified PLC-beta3, fluorogenic substrate fluorescence; inhibition, % at 12.3 µM
An asterisk follows results filed as active; i = inactive; · = no result shown. Unless noted, no stated cut-off is given here; in the data, active means inhibition above about 11%; inactive means the rest.

SMILES	NPR1 activator	Rce1 inhib	PLC-gamma1 inh	M18AAP inhibitor	GC-B act	PLC-beta3 inh	PLCg1 ctr	PLCb3 confirm
COC(=O)[C@]12C[C@H](CC(=O)N3CCOCC3)C(=O)N(Cc3cccc4ccccc34)C1=C[C@H](C(C)(C)C)O[C@@H]2C	-9.7	·	0.6	·	-7.5	-1.3	·	·
Cn1c(=O)c2c(nc(-n3ccnc3)n2Cc2ccccc2)n(C)c1=O	-6.8	i	10.2*	6.1	0.6	2.0	-1.1	0.2
COC(=O)[C@]12C[C@H](CC(=O)N3CCCC3)C(=O)N(CCc3ccc(OC)c(OC)c3)C1=C[C@H](C1CCCC1)O[C@@H]2C	1.0	·	-0.9	·	-4.3	0.4	·	·
CC1=NN(c2ccc(C)cc2C)C(=O)C1C(c1ccccc1O)C1C(=O)N(c2ccc(C)cc2C)N=C1C (stereo not drawn)	-5.3	i	12.9*	6.4	-2.7	6.4	-6.8	-3.5
CC12CCC(C(=O)Nc3ccc(SC(F)F)cc3)(CC1=O)C2(C)C (stereo not drawn)	7.7	i	9.8*	7.5	-1.3	9.5	-1.8	0.7
CCn1cc(C(=O)N2CCc3ccccc32)c(=O)c2cc(S(=O)(=O)N(C)C3CCCCC3)ccc21	-2.8	i	10.5*	3.3	6.7	5.4	-2.7	-4.4
COc1ccccc1CNC(=O)N1CCC(c2nc3ccc(Cl)cc3[nH]2)CC1	-3.5	·	-1.8	·	-8.0	0.3	·	·
O=C(c1cc(F)cc(F)c1)N1CCCC(c2nc(-c3cccs3)no2)C1 (stereo not drawn)	0.1	·	1.4	·	-4.8	-1.1	·	·
O=S1(=O)c2ccc(N3CC[C@@H](O)C3)cc2O[C@@H]2CCN1C2	2.8	·	-3.7	·	3.6	-3.3	·	·
CCNC(=O)CCSc1nc(C)cc(C)n1	-0.8	i	-2.2	23.8	1.6	-3.8	·	·
CN(C)c1ccc(/C=N/NC(=O)CCCO)cc1	-11.9	i	-71.1	2.2	-0.1	-72.8	·	·
O=C1CCCC(O)=C1N=Nc1c(Cl)cc(Cl)cc1Cl	-1.6	i	10.2*	20.9	-3.4	4.5	-3.8	-1.8
O=C(O)C1Nc2c(O)cccc2C2C=CCC12 (stereo not drawn)	-12.0	·	18.5*	6.2	-1.5	6.8	-3.1	-6.7
Fc1ccc(-c2n[nH]c(=S)n2N=Cc2cccc(OCc3ccccc3)c2)cc1	-5.4	·	0.7	·	-4.4	0.9	·	·
CCOCCCNC(=O)C(c1ccc(C)cc1)N(Cc1ccc2c(c1)OCO2)C(=O)CNC(C)=O (stereo not drawn)	-5.4	i	13.2*	4.9	-3.6	-0.4	-26.5	-11.7
CSCCC(NC(=O)OCc1ccccc1)C(=O)NCc1cccnc1 (stereo not drawn)	9.8	i	9.8*	-7.5	7.9	-5.3	-1.9	-3.0
CCOC(=O)Cc1csc(SCC(=O)c2c(N)n(CC(C)C)c(=O)n(C)c2=O)n1	3.0	i	10.4*	1.4	-6.5	0.3	-2.0	2.1
COc1ccccc1CN1CCC(n2nccc2NC(=O)c2ccccc2Cl)CC1	-6.4	i	11.3*	6.8	-3.9	0.6	-1.9	0.1
S=c1[nH]ncn1/N=C/c1ccc(Br)cc1	13.2	i	0.5	16.9	2.9	2.5	·	·
O=C(NC1CCCCN(Cc2ccc(Cl)cc2)C1=O)c1cccc(C(F)(F)F)c1 (stereo not drawn)	1.1	·	-2.1	·	-2.5	-2.6	·	·
COc1ccc(C2NC(=O)NC(C)=C2C(=O)OCC2CCCCC2)cc1OC (stereo not drawn)	-13.7	i	10.9*	-9.7	-0.5	-1.4	-4.3	-1.4
CC(=O)C1=C(C)N(Cc2ccc(Cl)cc2)C(=S)NC1c1cccc(Br)c1 (stereo not drawn)	4.2	·	3.0	·	-6.0	0.5	·	·
COc1ccc(NC(=O)CN(C)C(=O)C2CC(=O)N(Cc3ccc(C)cc3)C2)cc1 (stereo not drawn)	1.5	i	11.7*	·	-2.4	5.5	-3.7	-5.5
c1ccc2c(CNc3ccc(CNc4ncn[nH]4)cc3)cccc2c1	-9.3	i	-12.9	17.0	-10.8	-27.6	·	·
